Data reported in PubChem BioAssay (Tox21).
Records with an inconclusive call do not appear. Unmarked numbers belong to inactive results. Calls come from the whole dose curve; as a rule, active = well fitted activation curve with a large enough effect in the repeat runs; inconclusive = weak or mixed curves; inactive = flat fitted curve, though single readings scatter.

test: A CellTox Green Cytotoxicity Assay to monitor cytotoxicity in HepG2 cells - 16 hour (AID 1224876); details: CellTox Green fluorescence; series mostly up to 76.8 µM; cytotoxicity increase: at the top concentration; note: nearly all actives have a fitted effect of over 45% in size
Text: National Center for Advancing Translational Sciences [NCATS]
NIH Chemical Genomics Center [NCGC]
U.S. Environmental Protection Agency [EPA]
National Institutes of Environmental Health Sciences [NIEHS]
National Toxicology Program [NTP]
Cell-based models are critical for drug discovery. Determining the natural cytotoxic effects resulting from test compounds is an essential research activity. A CellTox Green Cytotoxicity Assay to monitor cytotoxicity in real time of continues cell culture during 40 hours of the compound treatment was used to screen Tox21 10K library compounds in HepG2 cells. CellTox Green Cytotoxicity Assay is a nonlytic, homogeneous, biofluorescent method to measure cytotoxicity in cell culture after experimental manipulation. The assay system uses a proprietary asymmetric cyanine dye that is excluded from viable cells but preferentially stains the dead cell's DNA. […] Viable cells produce no appreciable increases in fluorescence. Therefore, the fluorescence signal produced by the binding interaction with dead cell DNA is proportional to cytotoxicity.
The mixture of HepG2 cell suspension and reagents were dispensed at 600cells/6 ul/well in 1536-well tissue culture treated black solid bottom plates using a Multidrop dispenser. After the assay plates were incubated at a 37 C/5% CO2 incubator for 5 hours, 23 nL of compounds dissolved in DMSO, positive and negative controls was transferred to the assay plate by a pintool work station. The plates were incubated at 37 C for 40 hours. The fluorescence intensity were measured at 0h, 8h, 16h, 24h, 32h and 40h time points using ViewLux plate reader during compound treatment.
% is set by controls: 0 for no effect and ±100 for the full control effect.

| Structure (SMILES) | cytotoxicity increase |
| --- | --- |
| COc1ccc2c(c1OC)C(=O)O[C@@H]2[C@H]1c2c(cc3c(c2OC)OCO3)CCN1C | 6.15% [at 35.3 µM] |
| CN=C(NC#N)Nc1ccc(C2=NNC(=O)CC2C)cc1 (stereo not given) | 1.1% [at 35.3 µM] |
| O=C1CCCC(=O)O1 | -12.6% |
| CN(C)CCOCCO | -10.2% |
| CCCCCCCCC(=O)Cl | 0.0788% |
| CCCCCCOC(=O)CC | 18.1% |
| O=S(=O)(O)CCN1CCN(CCO)CC1 | 0.0826% |
| O=C1c2cccc3c2[C@H](CCC3)CN1[C@@H]1CN2CCC1CC2 | 4.1% [at 35.3 µM] |
| O=C(O)CCSSCCC(=O)O | 0.269% |
| CCCN1C[C@H](CSC)C[C@@H]2c3cccc4[nH]cc(c34)C[C@H]21 | -11.5% [at 35.3 µM] |
| CC/C=C\CC1=C(C)CCC1=O | -5.89% |
| COc1ccc2nc(SCc3ncc(C)c(OC)c3C)[nH]c2c1 | -3.04% [at 35.3 µM] |
| CC(C)CC(C)CC(C)CC(C)COC(=O)c1ccccc1C(=O)OCC(C)CC(C)CC(C)CC(C)C (stereo not given) | 8.36% |
| CCCCCCN | 2.07% |
| CCCCOC(=O)c1ccccc1 | -0.181% |
| Nc1ccc([N+](=O)[O-])c(N)c1 | -2.25% |
| CC(S)C(=O)NCC(=O)O (stereo not given) | 5.63% [at 35.3 µM] |
| Nc1ccc2cc(S(=O)(=O)O)cc(O)c2c1 | -15.3% |
| OCCN(CCO)c1cccc(Cl)c1 | 1.82% |
| Cc1cccc2nccnc12 | -14.2% |

| Structure (SMILES) | cytotoxicity increase |
| --- | --- |
| CC(C)C(=O)OCCc1ccccc1 | 2.92% |
| CCCCCOC(=O)CCC | -1.93% |
| C[C@H](CCC(=O)O)[C@H]1CC[C@H]2[C@@H]3C(=O)C[C@@H]4CC(=O)CC[C@]4(C)[C@H]3CC(=O)[C@]12C | -6.53% [at 35.3 µM] |
| O=C(O)c1cc(Br)c(O)c(Br)c1 | -0.765% |
| C=C(C)C(=O)OCCN(CC)CC | -1.64% |
| C[C@@H](Oc1ccc(CNC(=O)c2cccnc2Oc2ccc3c(c2)OCO3)c(F)c1)C(=O)O | -11.6% |
| Cc1ccc2c(c1)OCC(=O)CO2 | 2.68% |
| CCCCCCCC/C=C\CCCCCCCC(=O)OCCCC | -7.79% [at 15.8 µM] |
| CCCCCCCCCCCCCC | -6.19% |
| C=COCCOCCOCCOC=C | 12.8% |
| CC(C)CC(=O)O | -0.959% |
| CCCCCCCCCC(C)=O | 8.63% |
| CC(C)CCCCOC(=O)c1ccccc1C(=O)OCCCCC(C)C | 1.68% |
| CCCCCCCCCCl | 4.47% |
| CC(=O)Nc1ccc(S(=O)(=O)Cl)cc1 | -11.8% |
| Cc1ccccc1N=O | -6.85% |
| Cc1ccccc1OCC(O)CO (stereo not given) | 9.23% [at 35.3 µM] |
| CCCCCCOc1ccccc1C(N)=O | -9.52% [at 35.3 µM] |
| O=C(OCC(O)CO)c1ccccc1Nc1ccnc2c(C(F)(F)F)cccc12 (stereo not given) | -14.3% [at 35.3 µM] |
| O=S(O)(O)=S | -0.212% [at 6.97 µM] |
